The supplement of paper PMC10849652
Of roughly 8,800 targets only a part is listed; those with a hit were picked by preference. About 0.5% of all pairs of compound and target were hits.

Experiments:
Experiment in all cases: log2 fold change, soluble protein after heating vs DMSO (PISA); higher = thermal stabilisation; K562 lysate, 10 uM; active = over 0.2 and 3.5 SD of the protein, either way, in both replicates (recomputed)
[1] = compound: C1=CC=C(C=C1)[C@H](COC2=CC3=C(C=C2)NC(=O)N3)NC(=O)C4=CC=CN(C4=O)CC5=CC(=C(C=C5)F)F
How it was run: (§1)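 A 30 min treatment with 10 μM compound was applied to crude K562 extract at 1 mg/mL protein in PBS pH 7.4 with 1 mM MgCl2. Heating for 3 min spanned 48°C-58°C, after which aliquots were pooled, adjusted to 0.5% NP-40 at 4°C and spun at 21,000xg for 90 min. TMTpro 16plex LC-MS/MS of the supernatant, with channel sums equalised, gave values recorded as log-two fold change in thermal stability against solvent controls, from duplicates.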

[2] = compound: CC1=C(SC2=C1C(=N[C@H](C3=NN=C(N32)C)CC(=O)N)C4=CC=C(C=C4)Cl)C
How it was run: as §1

[3] = compound: CC1=C2C(=CC=C1)N=C(N(C2=O)C3=CC=CC=C3C)CN4C=NC5=C(N=CN=C54)N
How it was run: as §1

[4] = compound: Cc1sc2c(c1C)C(c1ccc(Cl)cc1)=N[C@@H](CC(=O)OC(C)(C)C)c1nnc(C)n1-2
How it was run: as §1

[5] = compound: c1ccc([C@@H]2C[C@H]2NC2CCNCC2)cc1
How it was run: as §1

Chain of UniProt P83369 (P83369 whole entry, looked up): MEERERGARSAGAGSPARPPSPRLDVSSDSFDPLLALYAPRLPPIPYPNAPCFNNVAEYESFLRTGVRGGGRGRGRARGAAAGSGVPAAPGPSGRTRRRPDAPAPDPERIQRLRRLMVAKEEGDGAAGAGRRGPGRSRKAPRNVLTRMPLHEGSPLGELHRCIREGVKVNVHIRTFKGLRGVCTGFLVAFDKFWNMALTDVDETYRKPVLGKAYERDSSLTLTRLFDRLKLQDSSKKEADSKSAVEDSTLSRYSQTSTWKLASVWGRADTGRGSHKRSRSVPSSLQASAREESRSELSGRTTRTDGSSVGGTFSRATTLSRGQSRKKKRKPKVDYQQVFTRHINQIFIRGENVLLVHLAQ
Chain of UniProt O15243 (O15243 whole entry, looked up): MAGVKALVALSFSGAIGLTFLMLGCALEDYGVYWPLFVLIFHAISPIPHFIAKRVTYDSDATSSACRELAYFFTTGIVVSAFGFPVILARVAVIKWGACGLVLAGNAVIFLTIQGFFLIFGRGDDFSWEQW
Chain of UniProt Q16659 (Q16659 whole entry, looked up): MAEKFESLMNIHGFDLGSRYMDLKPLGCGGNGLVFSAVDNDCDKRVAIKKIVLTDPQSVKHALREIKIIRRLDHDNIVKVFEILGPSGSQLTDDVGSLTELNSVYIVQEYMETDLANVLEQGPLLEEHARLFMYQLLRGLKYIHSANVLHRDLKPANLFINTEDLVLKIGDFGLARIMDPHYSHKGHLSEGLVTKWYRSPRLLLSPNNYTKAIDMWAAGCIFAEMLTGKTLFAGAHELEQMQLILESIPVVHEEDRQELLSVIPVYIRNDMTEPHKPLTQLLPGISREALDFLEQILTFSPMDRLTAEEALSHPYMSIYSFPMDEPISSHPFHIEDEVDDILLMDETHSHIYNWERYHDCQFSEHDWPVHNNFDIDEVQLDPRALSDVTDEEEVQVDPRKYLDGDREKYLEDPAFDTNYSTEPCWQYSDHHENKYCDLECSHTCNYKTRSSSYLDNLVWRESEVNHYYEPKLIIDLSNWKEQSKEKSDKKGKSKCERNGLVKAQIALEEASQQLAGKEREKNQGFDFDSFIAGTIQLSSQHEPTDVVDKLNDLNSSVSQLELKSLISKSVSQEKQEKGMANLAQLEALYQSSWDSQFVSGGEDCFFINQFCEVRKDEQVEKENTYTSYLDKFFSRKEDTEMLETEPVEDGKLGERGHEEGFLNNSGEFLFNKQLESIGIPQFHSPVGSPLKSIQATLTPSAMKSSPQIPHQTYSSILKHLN
Chain of UniProt Q16553 (Q16553 whole entry, looked up): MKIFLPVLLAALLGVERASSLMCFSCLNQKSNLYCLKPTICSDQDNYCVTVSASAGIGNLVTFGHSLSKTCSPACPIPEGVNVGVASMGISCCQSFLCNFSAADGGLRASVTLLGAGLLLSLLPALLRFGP
Chain of UniProt O95819 (O95819 whole entry, looked up): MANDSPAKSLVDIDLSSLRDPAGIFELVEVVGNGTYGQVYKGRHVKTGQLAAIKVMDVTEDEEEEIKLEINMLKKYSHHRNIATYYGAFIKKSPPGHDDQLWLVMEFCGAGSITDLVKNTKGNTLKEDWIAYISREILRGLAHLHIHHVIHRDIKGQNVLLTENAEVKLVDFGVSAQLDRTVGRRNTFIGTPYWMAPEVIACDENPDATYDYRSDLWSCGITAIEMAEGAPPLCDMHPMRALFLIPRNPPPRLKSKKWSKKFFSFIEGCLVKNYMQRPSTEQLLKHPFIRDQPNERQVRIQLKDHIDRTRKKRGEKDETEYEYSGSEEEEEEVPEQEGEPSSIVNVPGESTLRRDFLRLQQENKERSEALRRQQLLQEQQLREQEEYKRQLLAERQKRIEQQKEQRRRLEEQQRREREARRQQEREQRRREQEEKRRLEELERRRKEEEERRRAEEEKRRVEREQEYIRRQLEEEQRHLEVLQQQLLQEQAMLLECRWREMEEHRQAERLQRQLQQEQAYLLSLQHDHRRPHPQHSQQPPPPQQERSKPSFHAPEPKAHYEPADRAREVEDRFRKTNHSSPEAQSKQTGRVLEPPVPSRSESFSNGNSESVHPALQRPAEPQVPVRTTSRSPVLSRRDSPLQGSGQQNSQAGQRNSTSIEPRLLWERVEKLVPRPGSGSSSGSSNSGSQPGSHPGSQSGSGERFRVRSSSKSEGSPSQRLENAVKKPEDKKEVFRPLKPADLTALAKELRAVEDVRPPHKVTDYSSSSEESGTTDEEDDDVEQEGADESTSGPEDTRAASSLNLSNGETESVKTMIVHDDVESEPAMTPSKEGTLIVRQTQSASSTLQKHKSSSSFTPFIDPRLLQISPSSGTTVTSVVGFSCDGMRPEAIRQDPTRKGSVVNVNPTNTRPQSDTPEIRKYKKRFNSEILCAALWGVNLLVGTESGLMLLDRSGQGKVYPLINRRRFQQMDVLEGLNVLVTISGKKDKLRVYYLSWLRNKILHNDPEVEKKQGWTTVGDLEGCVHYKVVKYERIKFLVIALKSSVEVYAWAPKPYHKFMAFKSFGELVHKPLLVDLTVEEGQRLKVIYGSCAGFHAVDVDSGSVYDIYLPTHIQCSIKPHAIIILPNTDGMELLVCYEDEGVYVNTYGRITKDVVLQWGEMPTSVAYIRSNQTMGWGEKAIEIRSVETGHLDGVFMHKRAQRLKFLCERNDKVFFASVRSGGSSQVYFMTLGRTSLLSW
Chain of UniProt Q5T3J3 (Q5T3J3 whole entry, looked up): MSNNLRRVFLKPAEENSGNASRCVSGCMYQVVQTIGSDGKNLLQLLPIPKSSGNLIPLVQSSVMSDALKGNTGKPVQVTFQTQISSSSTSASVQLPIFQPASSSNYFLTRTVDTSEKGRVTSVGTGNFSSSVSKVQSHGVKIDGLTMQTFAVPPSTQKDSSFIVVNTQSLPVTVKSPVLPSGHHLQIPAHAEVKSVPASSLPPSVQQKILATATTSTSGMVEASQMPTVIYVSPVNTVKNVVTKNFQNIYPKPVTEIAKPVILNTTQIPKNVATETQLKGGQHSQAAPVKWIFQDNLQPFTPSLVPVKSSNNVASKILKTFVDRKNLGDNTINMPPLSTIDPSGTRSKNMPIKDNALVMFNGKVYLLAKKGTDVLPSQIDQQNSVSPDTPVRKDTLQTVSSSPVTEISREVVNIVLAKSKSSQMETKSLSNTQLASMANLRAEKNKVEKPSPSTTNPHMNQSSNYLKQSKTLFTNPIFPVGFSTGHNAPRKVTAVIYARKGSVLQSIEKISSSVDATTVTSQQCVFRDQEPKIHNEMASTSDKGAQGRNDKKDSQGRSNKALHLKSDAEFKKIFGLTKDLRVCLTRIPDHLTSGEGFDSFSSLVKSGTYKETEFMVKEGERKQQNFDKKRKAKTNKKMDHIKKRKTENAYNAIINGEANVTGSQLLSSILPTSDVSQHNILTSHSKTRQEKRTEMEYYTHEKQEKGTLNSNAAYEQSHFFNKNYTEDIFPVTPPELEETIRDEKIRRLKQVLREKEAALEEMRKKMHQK
Chain of UniProt P01116 (P01116 whole entry, looked up): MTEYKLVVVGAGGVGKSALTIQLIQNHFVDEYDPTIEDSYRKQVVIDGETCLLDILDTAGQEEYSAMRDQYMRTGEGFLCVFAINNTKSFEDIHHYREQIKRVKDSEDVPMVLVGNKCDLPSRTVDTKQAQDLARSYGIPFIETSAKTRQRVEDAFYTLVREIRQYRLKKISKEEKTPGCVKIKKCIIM
Chain of UniProt Q9Y2E5 (Q9Y2E5 whole entry, looked up): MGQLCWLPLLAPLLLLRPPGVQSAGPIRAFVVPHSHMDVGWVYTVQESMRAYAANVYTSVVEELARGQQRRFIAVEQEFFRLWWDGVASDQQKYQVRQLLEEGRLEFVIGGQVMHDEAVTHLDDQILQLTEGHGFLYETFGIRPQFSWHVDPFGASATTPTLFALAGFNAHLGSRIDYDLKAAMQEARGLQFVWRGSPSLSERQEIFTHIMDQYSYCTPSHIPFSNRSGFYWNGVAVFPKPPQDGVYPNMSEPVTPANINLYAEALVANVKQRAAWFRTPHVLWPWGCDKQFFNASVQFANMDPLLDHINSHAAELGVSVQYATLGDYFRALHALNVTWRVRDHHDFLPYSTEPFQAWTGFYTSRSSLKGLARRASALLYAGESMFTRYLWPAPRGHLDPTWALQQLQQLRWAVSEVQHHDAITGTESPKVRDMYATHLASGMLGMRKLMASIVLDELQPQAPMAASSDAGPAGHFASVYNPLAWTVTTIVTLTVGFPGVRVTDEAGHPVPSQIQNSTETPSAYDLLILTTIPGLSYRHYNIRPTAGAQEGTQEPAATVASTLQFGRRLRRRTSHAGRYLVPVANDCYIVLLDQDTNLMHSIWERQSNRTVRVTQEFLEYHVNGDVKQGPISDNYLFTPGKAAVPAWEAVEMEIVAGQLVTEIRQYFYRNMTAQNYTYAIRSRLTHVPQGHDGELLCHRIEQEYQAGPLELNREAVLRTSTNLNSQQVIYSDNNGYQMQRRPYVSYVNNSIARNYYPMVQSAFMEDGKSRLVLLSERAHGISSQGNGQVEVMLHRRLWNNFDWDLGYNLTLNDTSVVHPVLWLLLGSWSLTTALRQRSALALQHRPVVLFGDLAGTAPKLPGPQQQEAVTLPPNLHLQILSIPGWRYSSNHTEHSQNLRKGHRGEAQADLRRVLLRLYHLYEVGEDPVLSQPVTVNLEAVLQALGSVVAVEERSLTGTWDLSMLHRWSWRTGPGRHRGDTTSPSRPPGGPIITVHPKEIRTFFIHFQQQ
Chain of UniProt Q9NWR8 (Q9NWR8 whole entry, looked up): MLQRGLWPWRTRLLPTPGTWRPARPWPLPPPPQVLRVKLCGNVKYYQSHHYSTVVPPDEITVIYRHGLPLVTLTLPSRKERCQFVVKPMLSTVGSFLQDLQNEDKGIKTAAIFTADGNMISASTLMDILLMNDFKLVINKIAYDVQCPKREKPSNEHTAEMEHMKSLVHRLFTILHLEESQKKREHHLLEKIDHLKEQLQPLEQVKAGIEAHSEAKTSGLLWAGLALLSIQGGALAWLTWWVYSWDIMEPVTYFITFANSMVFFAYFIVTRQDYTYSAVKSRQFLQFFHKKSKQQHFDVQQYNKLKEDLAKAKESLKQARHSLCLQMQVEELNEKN

Target	log2 fold change [1]	log2 fold change [2]	log2 fold change [3]	log2 fold change [4]	log2 fold change [5]
MAP11 (UniProt Q8WVR3)	-0.103 (inactive)	0 (inactive)	-0.006 (inactive)	0.063 (inactive)	-0.03 (inactive)
MAPK6 (UniProt Q16659)	0.062 (inactive)	-0.015 (inactive)	-0.016 (inactive)	-0.001 (inactive)	-0.037 (inactive)
MAPK3 (UniProt P27361)	0.008 (inactive)	0.006 (inactive)	-0.05 (inactive)	0.036 (inactive)	-0.048 (inactive)
KRAS (UniProt P01116)	–	–	0.088 (inactive)	0.016 (inactive)	-0.092 (inactive)
MEX3A (UniProt A1L020)	–	–	0.15 (inactive)	-0.073 (inactive)	–
LEPROT (UniProt O15243)	0.049 (inactive)	-0.009 (inactive)	–	–	-0.161 (inactive)
MAP4K4 isoform 6 (UniProt O95819)	0.076 (inactive)	0.063 (inactive)	–	-0.163 (inactive)	–
LRRC9 (UniProt Q6ZRR7)	–	–	0.008 (inactive)	–	0.209 (inactive)
MCUB (UniProt Q9NWR8)	0.097 (inactive)	-0.171 (inactive)	–	0.044 (inactive)	0.205 (inactive)
LYN isoform 2 (UniProt P07948)	–	–	–	0.043 (inactive)	0.102 (inactive)
KIF21A (UniProt H0YI78)	0.128 (inactive)	0.02 (inactive)	–	0.106 (inactive)	–
KIF3C (UniProt O14782)	–	–	0.683 (inactive)	-0.059 (inactive)	0.022 (inactive)
LSM11 (UniProt P83369)	–	–	0.285 (inactive)	-0.045 (inactive)	-0.089 (inactive)
LRRIQ1 (UniProt Q96JM4)	–	–	-0.002 (inactive)	–	–
MRPL22 (UniProt Q9NWU5)	–	–	–	–	0.019 (inactive)
MDM1 (UniProt Q8TC05)	–	–	0.018 (inactive)	-0.116 (inactive)	-0.866 (active)
KIF18B (UniProt Q86Y91)	–	–	–	-0.083 (inactive)	–
MED28 (UniProt Q9H204)	–	–	–	-0.032 (inactive)	0.018 (inactive)
KIF2A isoform 2 (UniProt O00139)	–	–	–	–	0.326 (inactive)
MDM2 isoform 11 (UniProt Q00987)	0.109 (inactive)	-0.092 (inactive)	-0.007 (inactive)	–	-0.158 (inactive)
MME (UniProt P08473)	-0.152 (inactive)	0.041 (inactive)	–	0.232 (inactive)	-0.001 (inactive)

Target	log2 fold change [1]	log2 fold change [2]	log2 fold change [3]	log2 fold change [4]	log2 fold change [5]
MAN2B2 (UniProt Q9Y2E5)	0.087 (inactive)	0.086 (inactive)	–	-0.007 (inactive)	0.255 (inactive)
LGALS3BP (UniProt Q08380)	–	–	0.159 (inactive)	-0.152 (inactive)	-0.071 (inactive)
MRPL27 (UniProt Q9P0M9)	0.002 (inactive)	-0.046 (inactive)	–	-0.048 (inactive)	0.208 (inactive)
MED25 isoform 3 (UniProt Q71SY5)	-0.069 (inactive)	0.026 (inactive)	–	0.01 (inactive)	0.052 (inactive)
LY6E (UniProt Q16553)	-0.031 (inactive)	-0.046 (inactive)	-0.075 (inactive)	–	-0.815 (inactive)
KRAS isoform 2 (UniProt P01116)	–	–	–	-0.006 (inactive)	–
MEGF8 (UniProt Q7Z7M0)	0.023 (inactive)	-0.022 (inactive)	–	0.116 (inactive)	0.1 (inactive)
LRIF1 (UniProt Q5T3J3)	–	–	-0.072 (inactive)	0.048 (inactive)	-0.071 (inactive)
MAPK7 (UniProt Q13164)	–	–	–	–	0.042 (inactive)
METTL21A (UniProt Q8WXB1)	0.048 (inactive)	-0.069 (inactive)	–	-0.068 (inactive)	0 (inactive)
LRPPRC (UniProt H7C3W8)	–	–	0.219 (inactive)	–	–
MRC2 (UniProt Q9UBG0)	–	–	–	0.209 (inactive)	-0.084 (inactive)
LRP1 (UniProt Q07954)	–	–	0.125 (inactive)	–	–
MACO1 (UniProt Q8N5G2)	-0.039 (inactive)	-0.044 (inactive)	0.125 (inactive)	-0.04 (inactive)	0.092 (inactive)
KMT2B (UniProt Q9UMN6)	–	–	–	-0.012 (inactive)	–
MAP3K6 (UniProt O95382)	–	–	0.012 (inactive)	–	–
LAS1L (UniProt Q9Y4W2)	-0.002 (inactive)	0 (inactive)	-0.023 (inactive)	0.02 (inactive)	-0.026 (inactive)
MAPKAP1 (UniProt Q9BPZ7)	–	–	–	-0.048 (inactive)	–
LIG3 (UniProt P49916)	-0.003 (inactive)	-0.018 (inactive)	-0.014 (inactive)	-0.035 (inactive)	0.021 (inactive)
MPDZ (UniProt O75970)	–	–	-0.024 (inactive)	-0.159 (inactive)	-0.09 (inactive)
MRPL30 isoform 2 (UniProt Q8TCC3)	0.086 (inactive)	-0.056 (inactive)	–	-0.102 (inactive)	0.476 (inactive)
